Measured values reported in PubChem BioAssay.
The source made the active and inactive calls.

Columns and labels:
[1] = system: Plasmodium falciparum Sir2 (PF13_0152, Sir2A); experiment: Plasmodium falciparum Sir2A binding compounds – biochemical, small-molecule microarray, 635 nm fluorescence, primary screen (AID 1098); conditions: fluorescence 635 nm, higher = more signal;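 note: score merges spot fluorescence intensity with its signal-to-noise ratio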
[2] = probe aDKK1 binding to arrayed compounds – biochemical, biotinylated probe, 635/667 nm fluorescence, primary screen (AID 1099); conditions: small-molecule microarray, higher = more signal;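 note: score merges 667nm spot fluorescence with signal to noise across triplicate slides; reference of the scale not given here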
[3] = probe aCHRDL2 binding to arrayed compounds – biochemical, biotinylated probe, 635/667 nm fluorescence, primary screen (AID 1100); conditions: small-molecule microarray, higher = more signal
[4] = change in splice reporter luminescence, either direction, cell-based, HEK293, spliceosome inhibition project, primary screen (AID 1101); conditions: HEK293 splicing luciferase reporter, 24 h, higher = more signal, called active from +8 up or from −8 down;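 note: HEK293 cells carrying a splicing-competent luciferase reporter gene; test concentration not given here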
[5] = target: Fibroblast growth factor 10 (Homo sapiens) (UniProt O15520); experiment: compounds binding fibroblast growth factor 10 – biochemical, small-molecule microarray, 635 nm fluorescence, primary screen (AID 1102); conditions: FGF10 binding, fluorescence 635 nm, higher = more signal
Chain of Fibroblast growth factor 10 (Homo sapiens) (O15520 whole entry, looked up): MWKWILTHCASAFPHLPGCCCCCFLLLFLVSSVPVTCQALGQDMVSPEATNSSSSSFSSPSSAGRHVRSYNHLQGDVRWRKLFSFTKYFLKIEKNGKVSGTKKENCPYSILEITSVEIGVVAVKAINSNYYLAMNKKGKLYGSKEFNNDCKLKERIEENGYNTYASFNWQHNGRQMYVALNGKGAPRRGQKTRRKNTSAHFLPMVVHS

[6] = system: glycogen synthase kinase-3 (GSK3A per assay name; protocol says GSK3B); experiment: compounds binding glycogen synthase kinase-3 – biochemical, small-molecule microarray, 635 nm fluorescence, GSK3A, primary screen (AID 1103); conditions: fluorescence 635 nm, higher = more signal; note: the record names both GSK3A and GSK3B
[7] = target: Epidermal growth factor receptor (Homo sapiens) (UniProt P00533); experiment: compounds binding epidermal growth factor receptor – biochemical, small-molecule microarray, 635 nm fluorescence, primary screen (AID 1104); conditions: EGFR binding, higher = more signal;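 note: score merges 667 nm emission intensity with spot signal to noise over triplicate slides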
Chain of Epidermal growth factor receptor (Homo sapiens) (P00533 whole entry, looked up): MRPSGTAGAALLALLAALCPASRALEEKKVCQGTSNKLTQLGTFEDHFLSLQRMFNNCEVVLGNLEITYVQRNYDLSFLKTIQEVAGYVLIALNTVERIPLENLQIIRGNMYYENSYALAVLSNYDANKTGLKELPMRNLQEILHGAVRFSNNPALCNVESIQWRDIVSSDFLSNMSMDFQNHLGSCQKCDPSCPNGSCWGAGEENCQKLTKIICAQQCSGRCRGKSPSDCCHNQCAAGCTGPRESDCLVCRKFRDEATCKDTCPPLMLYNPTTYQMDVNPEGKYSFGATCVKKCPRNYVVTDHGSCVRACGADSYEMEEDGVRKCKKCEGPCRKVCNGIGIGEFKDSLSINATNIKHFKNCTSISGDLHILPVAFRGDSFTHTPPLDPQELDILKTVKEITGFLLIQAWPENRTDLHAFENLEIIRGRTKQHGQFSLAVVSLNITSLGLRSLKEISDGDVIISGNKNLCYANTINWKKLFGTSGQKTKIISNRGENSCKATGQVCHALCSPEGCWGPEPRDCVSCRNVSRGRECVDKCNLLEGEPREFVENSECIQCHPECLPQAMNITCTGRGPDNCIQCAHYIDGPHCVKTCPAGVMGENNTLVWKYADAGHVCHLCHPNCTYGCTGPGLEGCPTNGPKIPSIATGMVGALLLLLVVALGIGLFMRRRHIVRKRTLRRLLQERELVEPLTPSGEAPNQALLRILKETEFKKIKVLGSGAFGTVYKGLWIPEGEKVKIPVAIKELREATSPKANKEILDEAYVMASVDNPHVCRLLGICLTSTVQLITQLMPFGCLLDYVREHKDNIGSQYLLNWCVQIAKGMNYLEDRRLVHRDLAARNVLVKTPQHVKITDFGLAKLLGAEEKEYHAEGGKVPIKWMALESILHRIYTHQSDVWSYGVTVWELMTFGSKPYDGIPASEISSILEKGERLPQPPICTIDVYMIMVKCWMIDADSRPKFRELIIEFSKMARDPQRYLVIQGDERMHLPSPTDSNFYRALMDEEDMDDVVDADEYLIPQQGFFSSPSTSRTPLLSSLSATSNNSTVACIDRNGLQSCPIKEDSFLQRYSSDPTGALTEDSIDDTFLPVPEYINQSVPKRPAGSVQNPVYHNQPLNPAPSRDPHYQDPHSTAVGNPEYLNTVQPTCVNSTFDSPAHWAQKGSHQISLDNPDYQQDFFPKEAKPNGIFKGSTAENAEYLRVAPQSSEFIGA

[8] = target: Follistatin-related protein 3 (Homo sapiens) (UniProt O95633); experiment: compounds binding follistatin-related protein 3 – biochemical, small-molecule microarray, 635 nm fluorescence, primary screen (AID 1105); conditions: FSTL3 binding, higher = more signal;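 note: score merges emission near 667 nm and signal to noise per printed spot across three slides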
Chain of Follistatin-related protein 3 (Homo sapiens) (O95633 whole entry, looked up): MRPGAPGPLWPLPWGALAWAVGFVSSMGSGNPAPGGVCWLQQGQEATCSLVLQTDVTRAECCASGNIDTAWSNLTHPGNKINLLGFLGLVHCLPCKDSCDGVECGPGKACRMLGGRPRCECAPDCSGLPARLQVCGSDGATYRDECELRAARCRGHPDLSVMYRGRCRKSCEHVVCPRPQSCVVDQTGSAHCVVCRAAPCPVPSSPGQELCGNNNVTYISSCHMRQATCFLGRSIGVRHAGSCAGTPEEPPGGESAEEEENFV

[9] = target: Dickkopf-related protein 1 (Homo sapiens) (UniProt O94907); experiment: small molecules binding DKK1 protein – biochemical, small-molecule microarray, 635 nm fluorescence scan, primary screen (AID 1106); conditions: higher = more signal;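 note: score merges emission near 667 nm with signal to noise over three replicate slides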
Chain of Dickkopf-related protein 1 (Homo sapiens) (O94907 whole entry, looked up): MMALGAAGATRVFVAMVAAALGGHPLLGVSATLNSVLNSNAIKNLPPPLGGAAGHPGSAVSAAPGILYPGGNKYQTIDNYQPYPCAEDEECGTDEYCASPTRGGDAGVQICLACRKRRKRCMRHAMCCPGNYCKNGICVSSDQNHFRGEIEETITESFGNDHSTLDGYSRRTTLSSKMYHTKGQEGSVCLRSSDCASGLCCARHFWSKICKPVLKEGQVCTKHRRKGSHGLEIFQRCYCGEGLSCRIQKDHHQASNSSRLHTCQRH

[10] = system: Inhibin beta A chain (activin A); experiment: small molecules binding activin A – biochemical, small-molecule microarray, 635 nm fluorescence scan, primary screen (AID 1107); conditions: INHBA, higher = more signal;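 note: mouse activin A protein probed at 4.33 µg/mL on printed slides; score merges bound-protein fluorescence near 667 nm with spot signal-to-noise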

| SMILES | composite z-score [1] | composite z-score [2] | composite z-score [3] | z-score [4] | composite z-score [5] | composite z-score [6] | composite z-score [7] | composite z-score [8] | composite z-score [9] | composite z-score [10] |
| --- | --- | --- | --- | --- | --- | --- | --- | --- | --- | --- |
| CCOC(=O)C1=CCC(c2cccn2C(=O)OC(C)(C)C)N(S(=O)(=O)c2ccc(C)cc2)C1 (stereo not given) | 1.45 | 0.484 | 0.574 | -0.799 (inactive) | 0.404 | 1.3 | 0.698 | 0.922 | 0.0815 | 1.46 |
| Cc1ccc(S[C@]2(C(=O)NC(C)C)CC(=O)N(Cc3ccccc3)[C@@H]2c2ccc(CO)cc2)cc1 | 0.0089 | 0.108 | 0.915 | -0.538 (inactive) | -1.18 | -1.34 | -1.01 | -0.363 | -1.51 | 0.159 |
| CC(C)C(=C=CC[C@H](O)c1cccc(OCCO)c1)C[C@H](O)c1ccccn1 | 0.406 | -0.326 | -0.253 | -0.779 (inactive) | 0.722 | 0.476 | -0.387 | 0.339 | -0.15 | 0.409 |
| C=C(CCCC)C(=O)CC[C@H](OC(=O)c1ccccc1-c1ccccc1C(=O)O)c1cccc(OCCO)c1 | 0.642 | -0.399 | -0.454 | -0.289 (inactive) | -0.282 | -0.121 | -0.988 | -0.578 | 0.0668 | 1.33 |
| C=CC[C@H](O)c1ccc(O)c2ccccc12 | 0.623 | -0.196 | -0.0155 | -1.26 (inactive) | 1.1 | 1.01 | 1.04 | 1.42 | 1.34 | 1.21 |
| CC1C2C(CCCO)=CC(C3C(=O)N(C(N)=O)C(=O)C23)N1Cc1cccc(OC(F)(F)F)c1 (stereo not given) | 0.174 | -0.0132 | -0.311 | -0.586 (inactive) | 0.646 | 0.719 | 0.177 | 0.101 | -0.26 | -0.055 |
| CN(C)C(=O)[C@]1(CCS(=O)(=O)c2ccccc2)N=C(c2ccc(OCCCO)cc2)O[C@@H]1c1ccccc1CN=[N+]=[N-] | 1.45 | -0.326 | 0.32 | -0.153 (inactive) | 1.26 | 1.24 | -0.126 | 0.425 | -0.142 | 0.869 |
| O=C1OCC=C[C@H]2OC34C=CCN(Cn5nnc6ccccc65)C(=O)[C@H]3N(CCO)C(=O)[C@@H]4[C@@H]12 (stereo not given in full) | 0.101 | -0.0279 | 0.329 | 1.15 (inactive) | -1.33 | -1.02 | -1.09 | -1.35 | -1.71 | -0.0812 |
| [N-]=[N+]=Nc1ccccc1C[C@@]1(C(=O)NCc2ccccc2)N=C(c2ccc(OCCCO)cc2)O[C@@H]1c1ccccc1 | 1.22 | 0.95 | 1.03 | -0.0448 (inactive) | 1.14 | 1.29 | 0.165 | 1.06 | 0.313 | 0.838 |
| CO[C@H]1O[C@H](CO)[C@@H](OC(=O)Nc2cccc(F)c2)[C@H](OC(=O)Nc2ccc3c(c2)OCO3)[C@@H]1OC(=O)Nc1ccc2c(c1)OCO2 | 1.13 | 0.359 | 0.558 | -1.13 (inactive) | 1 | 1.2 | 0.0595 | 1.37 | 0.229 | 0.663 |
| COc1c(C)cc(-c2nc(-c3ccccc3)c3c(c2C)CO[Si]3(C(C)C)C(C)C)cc1C | -0.186 | -0.141 | 0.0757 | -0.394 (inactive) | 0.295 | 0.324 | 0.387 | 0.338 | 0.305 | 0.698 |
| COc1cc2c(cc1O)C(C)N(Cc1sc3ccccc3c1Cl)CC2 (stereo not given) | -0.0748 | 0.247 | 0.868 | -0.283 (inactive) | -1.16 | -0.306 | -1.27 | -0.348 | -1.56 | -0.0182 |
| Cc1ccc(N2C(=O)c3ccccc3[C@@H](C(=O)NCCN3CCOCC3)[C@@H]2c2ccc(CO)cc2)nc1 | 1.25 | 0.0086 | 0.685 | 0.17 (inactive) | -0.329 | -1.09 | -0.914 | -0.799 | -0.459 | -0.382 |
| COc1ccc([Si](C)(C)[C@H]2[C@H](CC(=O)N(CCO)Cc3ccccc3)O[C@@]3(C(=O)N(Cc4ccc(N5C(=O)c6cccc7cccc5c67)cc4)c4ccccc43)[C@@H]2C)cc1 | 0.899 | 0.0486 | 0.0598 | -1.1 (inactive) | 0.994 | -0.461 | 0.303 | 0.614 | 0.541 | 0.803 |
| CCOC(=O)C[C@H]1[C@H](OC(=O)c2ccc(-c3ccccc3)cc2)[C@@H](NC(=O)C2CCCCC2)c2cc(OCCCO)ccc2N1C(=O)Cc1ccc(OC)cc1 | -0.186 | 0.0229 | 0.0338 | -0.772 (inactive) | 0.135 | 0.178 | 0.273 | 0.217 | 0.0901 | 0.647 |
| CCCCCCc1nc(-c2ccc(OC)nc2)c(C)c2c1[Si](C(C)C)(C(C)C)OC2 | -0.299 | -0.202 | -0.358 | -2 (inactive) | -0.168 | -0.264 | 0.218 | 0.565 | 1.03 | 0.444 |
| C=C1C(=O)C=C2CN(C(=O)c3ccccc3)[C@@](Cc3ccc(F)cc3)(C(=O)OC)[C@@H]12 | 0.641 | 1.16 | 1.21 | -0.756 (inactive) | 0.941 | 1.2 | -0.0735 | 1.06 | -0.519 | 1.05 |
| COC(=O)[C@H]1N=C(c2ccc(OCCCO)cc2)O[C@H]1c1ccccc1N=[N+]=[N-] | 1.08 | 0.927 | 1.34 | -0.977 (inactive) | -0.0781 | 0.205 | -0.454 | -0.359 | -0.529 | 1.21 |
| CC(C)(C)OC(=O)CC[C@@]1(C(N)=O)N=C(c2ccc(OCCCO)cc2)O[C@@H]1c1ccccc1CN=[N+]=[N-] | 0.469 | 1.42 | 1.08 | -0.169 (inactive) | 1.48 | 1.1 | 0.0813 | 0.211 | -0.105 | 0.854 |
| COCCCNC(=O)[C@@]1(CCC(=O)OC(C)(C)C)N=C(c2ccc(OCCCO)cc2)O[C@H]1c1ccccc1 | 1.06 | 0.96 | 1.02 | -0.187 (inactive) | 0.638 | -0.505 | -0.266 | 0.297 | -0.538 | 0.701 |
| [N-]=[N+]=Nc1ccccc1C[C@]1(C(=O)N2CCCCC2)N=C(c2ccc(OCCCO)cc2)O[C@H]1c1ccccc1 | 1.46 | 1.01 | 1.11 | -0.117 (inactive) | 1.25 | 0.952 | 0.102 | 0.616 | 0.26 | 0.781 |
